Several values for one entry are separate records, joined by “and”; a condition that tells them apart may be missing. Equal values may be shown once. Results filed as inconclusive are left out. Activity calls are given as the source filed them. Unless noted, no rule for the calls is given here.

A short description of assay [1]: qHTS Assay for Identifying Gametocytocidal Compounds (AID 743244; active = well fitted curve in the direction sought with a large enough effect; an effect the other way counts as inactive or inconclusive; also: potency is read from the fitted curve at half-maximal effect;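 as to max response: % is scaled to controls: 0 for no effect and ±100 for the full control effect; actives lower the fluorescent signal which means gametocytes are killed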). The note with it: P. falciparum 3D7 stage III-V gametocytes, alamarBlue, 72 h; max response: stronger effect = lower value. Put shortly:
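Fluorescence at Ex 525/Em 598 nm, recorded 24 h after alamarBlue addition, reports residual metabolic activity of 3D7 gametocytes (stages III–V) following 72 h compound exposure at 37 °C, 5% CO2.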

Assay [2] in a line: High-throughput drug toxicity screening in the BPDCN cell line Gen2.2 (AID 1224824).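 Also: cells exposed to compounds for 48 h before reading.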 The note with it: Gen2.2 BPDCN cells; at 45.8 µM (top of the series) unless noted. The gist of the method:
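CellTiter-Glo luminescence after 48 h compound exposure of Gen2.2 cells; percent activity set with DMSO as 100% and bortezomib (9.2 uM final) as 0%. Cells seeded at 500 per well, RPMI + 10% FBS, 37 °C.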

Assay [3] can be described thus: qHTS assay for cell viability of HEK293 cells (AID 743288; active = well fitted curve in the direction sought with a large enough effect; an effect the other way counts as inactive or inconclusive; also: % is scaled to controls: 0 for no effect and ±100 for the full control effect; nearly all actives have a fitted effect of over 50% in size). The settings on record: ATP luminescence (CellTiter-Glo), 18 h; max response: stronger effect = lower value. The gist of the method: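 Environmental chemicals tested in qHTS format against parental HEK293 cells; 18 h treatment, 37 C; read-out ATP luminescence (CellTiter-Glo), 30 min RT development.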
Background: qHTS replaces the single test concentration by a dilution series.

Assay [4] in a line: qHTS assay for cell viability of the p53RE-bla HCT-116 cell line (AID 743292; active = well fitted curve in the direction sought with a large enough effect; an effect the other way counts as inactive or inconclusive; also: % is scaled to controls: 0 for no effect and ±100 for the full control effect; nearly all actives have a fitted effect of over 55% in size). The gist of the method:
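Readout: CellTiter-Glo luminescence after 30 min RT. Treatment: compounds in DMSO, 16 h, 37 C. Cells: CellSensor p53RE-bla HCT-116, 4,000/well, preincubated 5 h.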

A short description of assay [5]: qHTS profiling for inhibitors of Plasmodium falciparum (DD2) proliferation (AID 743323). The settings on record: lower = more inhibition; at 28.7 µM (top of the series) unless noted. The gist of the method:
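SYBR Green fluorescence (ex 485, em 535 nm) of lysed cultures gives parasite DNA content; wells normalized to artemisinin (0.29 uM) and DMSO controls. Infected red cells: 0.3% parasitemia, 2.5% hematocrit, 72 h, 37 C.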

Assay [6] is described as follows: qHTS profiling of the MIPE4 collection as inhibitors of Plasmodium falciparum (3D7) proliferation (AID 743344).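 Also: scaled between DMSO vehicle wells and 0.29 µM artemisinin as full inhibition.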 The settings on record: P. falciparum 3D7 in erythrocytes, SYBR Green DNA fluorescence, 72 h; at 28.5 µM (top of the series) unless noted. Put shortly:
(§1)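 Erythrocytes infected with P. falciparum (0.3% parasitemia, 2.5% hematocrit) incubated with compounds 72 h at 37 C, 5% CO2. Lysis with saponin/Triton buffer containing SYBR Green I, overnight at room temperature in the dark; DNA fluorescence (485/535 nm) normalised to 0.29 uM artemisinin and DMSO.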

The nature of assay [7]: qHTS profiling of the MIPE4 collection as inhibitors of Plasmodium falciparum (DD2) proliferation (Rep 2) (AID 743346). The note with it: P. falciparum Dd2 in erythrocytes, SYBR Green DNA, 72 h; at 28.5 µM (top of the series) unless noted. The gist of the method: as §1
The nature of assay [8]: qHTS profiling of the MIPE4 collection as inhibitors of Plasmodium falciparum (HB3) proliferation (AID 743347).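 Also: plate controls were DMSO vehicle wells for no effect and artemisinin wells for full effect.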 The settings on record: P. falciparum HB3 in erythrocytes, SYBR Green DNA, 72 h; at 28.5 µM (top of the series) unless noted. Put shortly:
as §1

Assay [9] can be described thus: qHTS profiling of the MIPE4 collection as inhibitors of Plasmodium falciparum (DD2) proliferation (AID 743345). The note with it: P. falciparum Dd2 in erythrocytes, SYBR Green DNA, 72 h; at 28.5 µM (top of the series) unless noted. The gist of the method: as §1
The nature of assay [10]: qHTS profiling for inhibitors of Plasmodium falciparum (HB3) proliferation (AID 743324; active = well fitted curve in the direction sought with a large enough effect; an effect the other way counts as inactive or inconclusive;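 also: 100% = DMSO vehicle wells and 0% = artemisinin-treated control wells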). The settings on record: Plasmodium falciparum HB3 blood-stage proliferation; at 28.7 µM (top of the series) unless noted. Put shortly:
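P. falciparum HB3 grown in erythrocytes (0.3% parasitemia, 2.5% hematocrit final) with compound for 72 h at 37 C, 5% CO2. Parasite DNA detected by SYBR Green after saponin/triton lysis overnight; normalized to 0.29 uM artemisinin and DMSO.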

For `Nc1nc(OCc2ccccc2)c2[nH]cnc2n1`, the max response in [1] was 13.4% (inactive). For the same compound, in assay [2], the cell viability, % of control (lower = more cytotoxic) stood at 56%.
On to `Nc1nc(Cl)nc2c1ncn2[C@H]1C[C@H](O)[C@@H](CO)O1`, for which the max response in [1] is 30.7% (inactive) and 5.06% (inactive); in assay [3], -15% (inactive). In assay [4], the Potency entry is “inactive”. In assay [5], the activity, percent of control amounted to 93.6% [at 57.5 µM]. In [6], this compound displayed a parasite growth, % of DMSO control of 102%. Also, the parasite growth, % of control (lower = inhibition) in [7] worked out at 114%. Further, the growth, % of control in [8] was 103%. Further, in assay [2], the cell viability, % of control (lower = more cytotoxic) amounted to 93.3%.
On to `COc1c2occc2cc2ccc(=O)oc12`, for which the max response was 12.3% (inactive) in assay [1]; 1.56% (inactive) and -7.55% (inactive) in assay [3]. In [4], the Potency result was “inactive”. Besides, in assay [2], the cell viability, % of control (lower = more cytotoxic) came to 109%.
Turning to `Nc1ccc(S(N)(=O)=O)cc1`, the values for the max response in assay [1] and in assay [3] were 6.71% (inactive) and -1.9% (inactive), respectively. Besides, the Potency result in [4] is “inactive”. Besides, in assay [6], the parasite growth, % of DMSO control stood at 105%. In [7], the parasite growth, % of control (lower = inhibition) worked out at 95.9%. The growth, % of control in assay [8] came to 102%. Moreover, the cell viability, % of control (lower = more cytotoxic) in assay [2] was 169%.
Consider `Cc1cc2c(s1)Nc1ccccc1N=C2N1CCN(C)CC1`, for which, in assay [1], the max response is 2.02% (inactive). For the same compound, in assay [2], the cell viability, % of control (lower = more cytotoxic) came to 199%.
In the case of `NC(=NCc1ccccc1)NC(=O)c1nc(Cl)c(N)nc1N`, the Potency in assay [1] was 23.5 µM (active). Moreover, the activity, percent of control in [5] came to 10.1% [at 18.4 µM]. The same compound came in with a parasite growth, % of DMSO control in assay [6] of 103%. In [7], the parasite growth, % of control (lower = inhibition) worked out at 83.5%. Moreover, the cell viability, % of control (lower = more cytotoxic) in assay [2] is 130%.
With `Cc1ccc(C)c(OCCCC(C)(C)C(=O)O)c1`, the max response is 17.4% (inactive) in assay [1]; -0.77% (inactive) and -7.02% (inactive) in [3]. Also, the Potency result in assay [4] was “inactive”. In addition, in [6], the parasite growth, % of DMSO control was 5.29%. Moreover, in assay [9], the parasite growth remaining, % of DMSO control (lower = more inhibition) was 47.3%. Also, in assay [7], the parasite growth, % of control (lower = inhibition) came to 8.19%. Moreover, the cell viability, % of control (lower = more cytotoxic) in [2] is 120%.
For `CCN(CCO)CCCC(C)Nc1ccnc2cc(Cl)ccc12` (stereo unspecified), the max response in assay [1] was -15.7% (inactive). Besides, the activity, percent of control in assay [5] is 105% and 9.47%. In [10], the remaining proliferation (% of control), lower = more inhibition was 1.3% and -0.152%. In [6], this compound returned a parasite growth, % of DMSO control of 20.1%. In assay [7], the parasite growth, % of control (lower = inhibition) was 15.4%. In addition, in [2], the cell viability, % of control (lower = more cytotoxic) came out at 86.1%.
For the compound `CS(=O)(=O)OCCCCOS(C)(=O)=O`, the max response is 7.28% (inactive) in [1]; -9.44% (inactive) and 3.38% (inactive) and -6.4% (inactive) in [3]. For the same compound, the Potency result in [4] is “inactive”. The parasite growth, % of DMSO control in assay [6] was 89.8%. In assay [7], the parasite growth, % of control (lower = inhibition) was found to be 79.3%. For the same compound, in assay [2], the cell viability, % of control (lower = more cytotoxic) turned out to be 84.6%.
Consider `CCOC(=O)C1=C(O)C(=O)N(Cc2ccccc2)C1`, for which, in [1], the max response was 44.6% (inactive). Moreover, the activity, percent of control in [5] was determined as 82.3%. Further, the remaining proliferation (% of control), lower = more inhibition in assay [10] turned out to be 67.7%. Moreover, the parasite growth, % of DMSO control in assay [6] is 74.5%. Also, in assay [9], the parasite growth remaining, % of DMSO control (lower = more inhibition) amounted to 104%. Besides, the parasite growth, % of control (lower = inhibition) in [7] is 91%. The compound further had a growth, % of control in assay [8] of 93.7%. Besides, the cell viability, % of control (lower = more cytotoxic) in assay [2] was determined as 81.5%.
With `COc1cc(Nc2c(C#N)cnc3cc(OCCCN4CCN(C)CC4)c(OC)cc23)c(Cl)cc1Cl`, in assay [1], the Potency is 3.55 µM (active). Besides, the activity, percent of control in [5] worked out at 4.4%. In addition, the remaining proliferation (% of control), lower = more inhibition in assay [10] came to 1.13%. Also, the parasite growth, % of DMSO control in assay [6] was found to be 6.35%. The parasite growth remaining, % of DMSO control (lower = more inhibition) in [9] was found to be 10.9%. Moreover, the parasite growth, % of control (lower = inhibition) in assay [7] came out at 14.7%. The compound further returned a growth, % of control in assay [8] of 3.88%. Moreover, the cell viability, % of control (lower = more cytotoxic) in [2] was found to be 5%.
With `Cc1nc2n(c(=O)c1CCN1CCC(c3noc4cc(F)ccc34)CC1)CCCC2`, in assay [1], the max response is 9.32% (inactive). The cell viability, % of control (lower = more cytotoxic) in [2] is 80.6%.
For the compound `CNC[C@H](O)c1ccc(O)c(O)c1`, the max response is -9.4% (inactive) and 18.5% (inactive) in assay [1]; -7.6% (inactive) in assay [3]. Besides, the Potency result in assay [4] is “inactive”. The parasite growth, % of DMSO control in [6] was determined as 61.3% [at 57.5 µM]. Besides, the parasite growth, % of control (lower = inhibition) in [7] was determined as 51.2% [at 57.5 µM]. Besides, in assay [2], the cell viability, % of control (lower = more cytotoxic) was found to be 50.3% [at 92.2 µM].

(Values after PubChem BioAssay (NCATS).)
